This note sets out measurements from ChEMBL document CHEMBL1961873, “Compounds: GSK PKIS; Assays: Nanosyn kinase panel” (2012).

Where “and” joins values, the source holds several entries; their conditions need not be identical. Equal values may be shown once.

Assay [1] has as its target Mitogen-activated protein kinase kinase kinase kinase 4 (Homo sapiens) (UniProt O95819). Particulars: at 1 µM.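 Also: reported figure is an averaged inhibition value.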
For assay [2], the target named is Dual specificity mitogen-activated protein kinase kinase 1 (Homo sapiens) (UniProt Q02750). Particulars: at 0.1 µM.
Dual specificity mitogen-activated protein kinase kinase 1 (Homo sapiens), sequence (Q02750 whole entry): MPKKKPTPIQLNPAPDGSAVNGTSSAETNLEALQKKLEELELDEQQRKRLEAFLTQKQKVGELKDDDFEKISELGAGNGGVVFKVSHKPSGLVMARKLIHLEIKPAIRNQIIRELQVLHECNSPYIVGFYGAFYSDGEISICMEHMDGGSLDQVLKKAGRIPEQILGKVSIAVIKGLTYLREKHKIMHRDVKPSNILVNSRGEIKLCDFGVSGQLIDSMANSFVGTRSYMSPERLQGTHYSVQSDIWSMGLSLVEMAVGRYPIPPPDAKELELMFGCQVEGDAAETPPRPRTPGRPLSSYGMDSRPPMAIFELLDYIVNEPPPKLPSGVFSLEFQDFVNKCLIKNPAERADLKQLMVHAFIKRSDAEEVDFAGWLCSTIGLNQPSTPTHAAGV
For assay [3] the target is unchanged. Particulars: at 1 µM.
Assay [4] addresses Misshapen-like kinase 1 (Homo sapiens) (UniProt Q8N4C8). The settings on record: at 0.1 µM.
The target is the same in assay [5]. Particulars: at 1 µM.
For assay [6], the target named is T1, Serine/threonine-protein kinase 4 (Homo sapiens) (UniProt Q13043).
T1 sequence (whole entry): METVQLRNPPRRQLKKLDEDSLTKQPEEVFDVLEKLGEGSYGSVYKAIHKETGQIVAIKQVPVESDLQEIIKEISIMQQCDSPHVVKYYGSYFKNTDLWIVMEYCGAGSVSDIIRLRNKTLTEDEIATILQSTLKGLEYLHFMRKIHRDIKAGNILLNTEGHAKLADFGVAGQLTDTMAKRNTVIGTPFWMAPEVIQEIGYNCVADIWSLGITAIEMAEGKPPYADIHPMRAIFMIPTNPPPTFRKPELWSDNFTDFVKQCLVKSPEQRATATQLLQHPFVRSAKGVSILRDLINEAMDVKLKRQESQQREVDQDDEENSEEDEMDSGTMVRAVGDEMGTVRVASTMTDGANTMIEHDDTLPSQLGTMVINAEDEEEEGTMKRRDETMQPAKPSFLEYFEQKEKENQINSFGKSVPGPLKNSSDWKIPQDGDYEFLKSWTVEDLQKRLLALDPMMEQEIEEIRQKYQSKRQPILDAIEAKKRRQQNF
Particulars: at 0.1 µM.

For assay [7], the target named is T1, Serine/threonine-protein kinase 4 (Homo sapiens). The settings on record: at 1 µM.
The target in assay [8] is T2, Serine/threonine-protein kinase 3 (Homo sapiens) (UniProt Q13188).
T2 sequence (whole entry): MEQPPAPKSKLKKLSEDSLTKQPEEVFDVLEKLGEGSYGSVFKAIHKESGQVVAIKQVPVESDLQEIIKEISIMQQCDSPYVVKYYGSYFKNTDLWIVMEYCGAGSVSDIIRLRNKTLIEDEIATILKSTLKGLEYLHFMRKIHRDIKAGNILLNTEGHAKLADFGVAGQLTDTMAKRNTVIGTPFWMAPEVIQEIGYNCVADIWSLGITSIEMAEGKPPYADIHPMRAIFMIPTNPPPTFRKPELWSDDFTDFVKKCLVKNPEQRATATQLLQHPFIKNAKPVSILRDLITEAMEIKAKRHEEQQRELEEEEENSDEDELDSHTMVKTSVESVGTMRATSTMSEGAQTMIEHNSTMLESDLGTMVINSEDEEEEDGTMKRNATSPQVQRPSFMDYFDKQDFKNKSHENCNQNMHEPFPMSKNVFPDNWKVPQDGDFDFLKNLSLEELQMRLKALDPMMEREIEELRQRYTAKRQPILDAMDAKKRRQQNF
Particulars: at 0.1 µM.

Assay [9] deals with T2, Serine/threonine-protein kinase 3 (Homo sapiens). Particulars: at 1 µM.
Assay [10] concerns the target Serine/threonine-protein kinase 26 (Homo sapiens) (UniProt Q9P289). The settings on record: at 0.1 µM.

Mitogen-activated protein kinase kinase kinase kinase 4 (Homo sapiens), sequence (O95819 2-1239 limits assumed): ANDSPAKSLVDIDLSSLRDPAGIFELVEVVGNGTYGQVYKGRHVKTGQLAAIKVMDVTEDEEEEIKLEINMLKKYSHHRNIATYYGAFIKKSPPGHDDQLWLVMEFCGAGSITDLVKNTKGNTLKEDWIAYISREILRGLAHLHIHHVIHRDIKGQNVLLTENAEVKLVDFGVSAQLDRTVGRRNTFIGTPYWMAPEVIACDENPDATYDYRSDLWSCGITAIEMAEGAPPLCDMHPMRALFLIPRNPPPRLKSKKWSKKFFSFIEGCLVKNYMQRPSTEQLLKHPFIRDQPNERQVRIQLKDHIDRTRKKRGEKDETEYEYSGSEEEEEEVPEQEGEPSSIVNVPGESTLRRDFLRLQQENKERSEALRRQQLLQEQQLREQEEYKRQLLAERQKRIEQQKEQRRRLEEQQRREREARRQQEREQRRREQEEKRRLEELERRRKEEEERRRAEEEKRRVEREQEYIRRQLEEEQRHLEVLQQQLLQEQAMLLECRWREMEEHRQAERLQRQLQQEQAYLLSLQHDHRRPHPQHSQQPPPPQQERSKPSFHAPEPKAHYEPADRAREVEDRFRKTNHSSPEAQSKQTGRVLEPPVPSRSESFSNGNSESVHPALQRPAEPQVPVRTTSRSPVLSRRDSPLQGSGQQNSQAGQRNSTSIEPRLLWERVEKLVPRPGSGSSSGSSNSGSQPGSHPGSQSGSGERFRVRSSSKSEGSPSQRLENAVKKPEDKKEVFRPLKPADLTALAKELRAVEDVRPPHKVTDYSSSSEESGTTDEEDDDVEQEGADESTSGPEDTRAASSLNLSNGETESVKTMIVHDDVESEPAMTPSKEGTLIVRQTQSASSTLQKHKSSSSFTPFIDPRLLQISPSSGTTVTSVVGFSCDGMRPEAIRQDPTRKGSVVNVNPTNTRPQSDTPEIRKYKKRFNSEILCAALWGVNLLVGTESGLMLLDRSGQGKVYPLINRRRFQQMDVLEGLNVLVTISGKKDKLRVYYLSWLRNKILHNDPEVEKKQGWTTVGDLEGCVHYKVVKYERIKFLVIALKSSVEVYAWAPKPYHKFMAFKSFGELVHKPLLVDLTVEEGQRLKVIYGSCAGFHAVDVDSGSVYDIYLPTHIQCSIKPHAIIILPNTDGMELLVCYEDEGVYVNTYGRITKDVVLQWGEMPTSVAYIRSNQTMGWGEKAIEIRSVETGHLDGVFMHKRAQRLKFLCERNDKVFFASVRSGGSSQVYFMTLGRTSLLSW
Misshapen-like kinase 1 (Homo sapiens), sequence (Q8N4C8 whole entry, looked up): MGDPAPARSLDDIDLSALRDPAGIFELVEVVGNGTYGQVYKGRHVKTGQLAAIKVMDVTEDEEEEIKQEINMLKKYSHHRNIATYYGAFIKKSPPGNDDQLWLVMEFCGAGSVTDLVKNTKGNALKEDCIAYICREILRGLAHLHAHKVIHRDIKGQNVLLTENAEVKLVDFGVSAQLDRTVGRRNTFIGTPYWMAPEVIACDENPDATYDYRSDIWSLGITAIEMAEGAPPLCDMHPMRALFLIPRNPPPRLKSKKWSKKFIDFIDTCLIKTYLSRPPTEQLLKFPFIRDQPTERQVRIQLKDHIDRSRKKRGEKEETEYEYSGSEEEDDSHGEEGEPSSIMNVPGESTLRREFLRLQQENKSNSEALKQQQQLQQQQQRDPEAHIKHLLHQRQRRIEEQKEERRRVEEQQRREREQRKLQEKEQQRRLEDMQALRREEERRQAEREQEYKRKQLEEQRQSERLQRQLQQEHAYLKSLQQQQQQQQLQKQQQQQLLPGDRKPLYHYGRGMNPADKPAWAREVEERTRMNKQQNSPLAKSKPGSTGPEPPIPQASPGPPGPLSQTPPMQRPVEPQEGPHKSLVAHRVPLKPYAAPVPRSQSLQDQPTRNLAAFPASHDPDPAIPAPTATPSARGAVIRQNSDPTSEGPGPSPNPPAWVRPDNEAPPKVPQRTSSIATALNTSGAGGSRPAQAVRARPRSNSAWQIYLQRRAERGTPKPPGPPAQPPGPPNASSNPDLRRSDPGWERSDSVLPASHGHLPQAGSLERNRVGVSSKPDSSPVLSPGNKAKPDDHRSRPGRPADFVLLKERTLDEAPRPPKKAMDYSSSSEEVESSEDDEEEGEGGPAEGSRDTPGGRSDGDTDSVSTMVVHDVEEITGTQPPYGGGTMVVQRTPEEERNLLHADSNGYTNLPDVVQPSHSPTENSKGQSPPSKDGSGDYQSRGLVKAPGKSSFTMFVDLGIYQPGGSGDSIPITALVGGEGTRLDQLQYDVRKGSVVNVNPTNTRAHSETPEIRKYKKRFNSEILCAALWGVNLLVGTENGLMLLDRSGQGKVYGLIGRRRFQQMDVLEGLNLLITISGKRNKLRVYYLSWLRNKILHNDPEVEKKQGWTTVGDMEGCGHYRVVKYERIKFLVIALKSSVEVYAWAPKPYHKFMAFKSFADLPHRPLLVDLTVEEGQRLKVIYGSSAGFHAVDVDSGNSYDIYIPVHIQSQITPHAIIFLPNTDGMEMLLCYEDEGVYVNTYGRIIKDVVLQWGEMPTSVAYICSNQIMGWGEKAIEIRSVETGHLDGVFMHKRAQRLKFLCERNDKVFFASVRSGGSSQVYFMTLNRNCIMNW
Serine/threonine-protein kinase 26 (Homo sapiens), sequence (Q9P289 2-416 limits assumed): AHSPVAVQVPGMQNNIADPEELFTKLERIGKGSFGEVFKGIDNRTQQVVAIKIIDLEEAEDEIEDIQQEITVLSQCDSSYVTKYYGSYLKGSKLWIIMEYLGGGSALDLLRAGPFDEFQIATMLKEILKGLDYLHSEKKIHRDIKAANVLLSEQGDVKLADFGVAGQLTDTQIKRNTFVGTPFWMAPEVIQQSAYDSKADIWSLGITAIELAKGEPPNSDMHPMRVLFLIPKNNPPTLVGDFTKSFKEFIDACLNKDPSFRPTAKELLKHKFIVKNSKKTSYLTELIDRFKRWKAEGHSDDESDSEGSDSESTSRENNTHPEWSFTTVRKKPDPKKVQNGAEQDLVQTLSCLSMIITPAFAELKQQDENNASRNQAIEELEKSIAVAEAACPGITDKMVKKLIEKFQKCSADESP

With `CN1CCC(n2cnc(-c3ccc(F)cc3)c2-c2ccnc(NCCO)n2)CC1`, the inhibition – broadly, the relative decrease from the control value, in per cent – was 17.5% in assay [1]; 4.13% in [2]; 5.25% in [3]; 7.76% in assay [4]; 15.8% in assay [5]; 7.06% in assay [6]. Further, the inhibition in [7] was 10.4%; in assay [8], 7.55%; in [9] it was 9.48%; in assay [10] it was -1.24%.
`CNC(=O)c1sc(-n2cnc3cc(OC)c(OC)cc32)cc1OCc1ccccc1C(F)(F)F`: the inhibition in assay [1] was determined as 12.2%; in assay [2], 3.14%; in [3], 3.6%; in [4], 9.53%; in [5] it was 12.2%; in assay [6] it was 2.47%. Further, the inhibition in assay [7] was 3.85%; in assay [8], 5.34%; in [9], 7.16%; in assay [10], -0.27%.
For `CCn1c(-c2nonc2N)nc2cncc(C(=O)NCCNC)c21`, the inhibition is 11.3% in assay [1]; 4.81% in assay [2]; 3.62% in [3]; 7.39% in [4]; 10.8% in [5]; 3.84% in assay [6]. The inhibition was 6.56% in [7], 5.96% in assay [8], 7.27% in assay [9] and -3.72% in [10].
With `COc1ccc(Nc2ncc(-c3ccccc3)o2)cc1OC`, the inhibition in assay [1] came out at 48.3%; in assay [2], 0.51%; in [3], 2.06%; in assay [4] it was 7.04%; in assay [5], 35.5%; in assay [6] it was 0.86%. Moreover, the inhibition in [7] is 4.87%; in assay [8], -0.13%; in [9], 2.73%; in [10], -0.79%.
In the case of `NS(=O)(=O)c1ccc(N/N=C2\C(=O)Nc3ccc(C(=O)NCc4ccncc4)cc32)cc1`, the inhibition in assay [1] was found to be 46.5%; in assay [2], 15.6%; in assay [3] it was 57.6%; in [4], 9.67%; in assay [5], 39.4%; in assay [6] it was 36.8%. For the same compound, the inhibition in [7] was found to be 76.1%; in assay [8] it was 31.2%; in [9], 72%; in assay [10], 0.05%.
For the compound `Fc1cccc(COc2ccc(Nc3ncncc3C#Cc3ccccc3)cc2Cl)c1`, the inhibition in [1] was found to be 15%; in assay [2], 6%; in [3], 4.44%; in [4] it was 7.69%; in assay [5], 15.9%; in assay [6] it was 6.89%. In addition, the inhibition in assay [7] was 9.95%; in assay [8] it was 6.83%; in assay [9] it was 8.97%; in assay [10], -0.45%.
Consider `CS(=O)(=O)CCNCc1ccc(-c2ccc3ncnc(Nc4ccc(OCc5ccccc5)cc4)c3c2)o1`, for which the inhibition in [1] was 6.76%; in assay [2], 2.75%; in assay [3] it was 2.72%; in assay [4], 5.38%; in [5], 5.67%; in assay [6] it was 3.24%. The inhibition was found to be 3.52% in assay [7], 5.36% in assay [8], 3.74% in assay [9] and 0.02% in assay [10].
On to `CC(C)c1ccc(-c2cc(-c3c[nH]nc3-c3ccccn3)ccn2)cc1`, for which the inhibition in assay [1] worked out at 53.8%; in assay [2], 0.36%; in assay [3] it was 2.47%; in assay [4], 7.67%; in [5], 37.6%; in [6] it was 0.63%. For the same compound, the inhibition was -0.98% in assay [7], 1.18% in [8], 0.64% in assay [9] and 0.06% in assay [10].
In the case of `Cc1ccc(-c2cc3c(NC(=O)C4CC4)ncnc3o2)cc1`, the inhibition in [1] was 8.27%; in assay [2], 3.02%; in assay [3] it was 3.21%; in [4], 6.35%; in [5], 8.16%; in [6], 6.14%. For the same compound, the inhibition in assay [7] was 7.49%; in assay [8] it was 5.64%; in assay [9], 4.87%; in [10], -2.57%.
On to `CNC(=O)c1ncccc1Nc1nc(Nc2cc3c(cc2OC)CCCN3C(=O)CN(C)C)nc2[nH]ccc12`, for which the inhibition is 6.26% in assay [1]; 3.03% in assay [2]; 3.53% in assay [3]; 5.92% in assay [4]; 7.79% in [5]; 8.58% in assay [6]. The inhibition is 12.8% in assay [7], 8.59% in assay [8], 7.84% in assay [9] and -2.11% in [10].
As to `FC(F)(F)CNc1nccc(-c2cnn3ncccc23)n1`, the inhibition came out at 3.37% in assay [1]; 1.61% in assay [2]; 2.41% in assay [3]; 3.42% in [4]; 3.44% in assay [5]; 3.65% in [6]. Also, the inhibition in assay [7] was 3.82%; in assay [8], 6.06%; in assay [9], 6.67%; in assay [10] it was -0.96%.
Regarding `Nc1nonc1-c1nc2cnccc2n1C1CC1`, the inhibition in assay [1] was 39.8% and 40%; in assay [2], 3% and 3.58%; in assay [3], 6.15% and 7.11%; in assay [4], 9.13% and 8.38%; in [5], 30.2% and 28.1%; in [6] it was 6.61% and 2.32%. Further, the inhibition in assay [7] is 23.1% and 15.3%; in [8], 6.77% and 2.58%; in [9], 17.9% and 12.6%; in [10] it was -0.67% and -1.23%.
With `CC1=C(C(=O)Nc2ccc3[nH]nc(C)c3c2)C(c2ccc(C(F)(F)F)cc2)CC(=O)N1` (stereo not given), the inhibition in assay [1] was 1.55%; in assay [2] it was 6.17%; in assay [3], 36.5%; in assay [4] it was 4.68%; in assay [5], 4.08%; in assay [6], 5.04%. For the same compound, the inhibition in assay [7] was 7.56%; in assay [8] it was 5.03%; in assay [9], 5.46%; in [10], -1.47%.
With `Cc1cc(O)cc(C)c1/C=C/c1cncc(C(=O)OC(C)(C)C)c1`, the inhibition in assay [1] stood at 15.2%; in assay [2], 4.02%; in assay [3], 3.99%; in assay [4], 6.01%; in assay [5], 9.55%; in assay [6], 3.56%. The inhibition in assay [7] worked out at 8.26%; in assay [8], 2.81%; in assay [9], 6.28%; in assay [10], 0.35%.
As to `CS(=O)(=O)Nc1ccc(-c2cc(-c3ccccc3)cc(C(N)=O)c2N)cc1`, the inhibition in assay [1] amounted to 16.6%; in assay [2], 3.57%; in assay [3] it was 2.74%; in [4], 0.77%; in assay [5], 10.4%; in assay [6] it was 0.24%. The inhibition is 0.83% in [7], -1.12% in assay [8], -0.76% in [9] and -1.2% in assay [10].
